Results published in PubChem BioAssay AID893 (National Center for Advancing Translational Sciences (NCATS), 2007).
The campaign covered roughly 75,000 compounds. About 5,700 (7.6%) were called active. Roughly 7% stayed inconclusive and do not appear here. Calls come from the whole dose curve; as a rule, active = well fitted inhibition curve with a large enough effect; inconclusive = small, poorly fitted or top-dose-only effect; inactive = no such curve, though single readings can be large or run the other way. The list comes from a sample in which actives are over-represented; it also holds similar structures and randomly drawn compounds.

The compounds below were run against 3-hydroxyacyl-CoA dehydrogenase type-2 (Homo sapiens) (UniProt Q99714) (assay: qHTS Assay for Inhibitors of HSD17B4, hydroxysteroid (17-beta) dehydrogenase 4). Conditions: recombinant HSD17B10, NADH fluorescence kinetic; series mostly up to 57.1 µM; activity change, negative = inhibition: at the top concentration.
Excerpt: Assay Overview: NIH Molecular Libraries Screening Centers Network [MLSCN] NIH Chemical Genomics Center [NCGC] Structural Genomics Consortium [SGC] Grant number: None HADH2: Hydroxyacyl-Coenzyme A dehydrogenase, type II, was supplied by researchers at the Structural Genomics Consortium, Oxford University lab (PI Udo Oppermann). The mitochondrial enzyme 17-hydroxysteroid dehydrogenase type 10 (HSD17-10) previously classified as type II hydroxyacyl-CoA dehydrogenase (HADH2) catalyzes the NAD+ dependent oxidation of a variety of substrates including acyl-CoAs, androgens and neurosteroids as well as bile acids(Shafqat N, Marschall HU, Filling C, et al. Biochemical Journal. 2003;376(Pt 1):49-60). […] The enzyme was produced by E.coli fermentation as His-tagged recombinant for the purpose of X-ray structure determination, and had been mass-spectrometry characterized. Inhibition of HADH2 activity was screened by utilizing beta-hydroxybutyryl coenzyme A as an electron donor and NAD+ as an electron acceptor/cofactor. An increase in the fluorescence intensity due to conversion of NAD+ to NADH was used to measure the enzyme activity.
Assay Protocol: Buffer: 100 mM Tris-HCl pH 9.0, containing 0.01 % Tween-20. Reagents/Controls: Buffer in columns 3 and 4 as negative control (no enzyme). Substrate/cofactor solution: 1 mM NAD+ and 90 uM beta-hydroxybutyryl coenzyme A (Sigma-Aldrich, St. Louis, MO) final concentrations dispensed throughout the plate. Enzyme: 20 nM HADH2 final concentration in columns 1, 2, 5-48. Column 1 is neutral (100% activity). Column 2 contained titration of apomorphine (Sigma-Aldrich, A 4393, PubChem CID 2215, top concentration 500 uM, then 1:2 dilution in duplicate) Assay Steps: Three uL of enzyme were dispensed to 1536-well Greiner black solid bottom plates. Compounds and controls (23 nL) were transferred via Kalypsys PinTool. The plates were incubated for 15 min at room temperature, and then 1 uL of substrate/cofactor solution was added to start the reaction. The plates were immediately transferred to and read every 30 seconds for 4 min on ViewLux High-throughput CCD imager (Perkin-Elmer) using 360 nm excitation and 450 nm emission fluorescence protocol. The fluorescence intensity difference between the last and the first time points was used to compute reaction progress.
% is set by controls: 0 for no effect and ±100 for the full control effect; potency is the fitted concentration of half-maximal effect.
Note: nearly all actives have a fitted effect of over 70% in size.

SMILES	activity change, negative = inhibition	Potency
CCOC(=O)C1=C(O)CSC1=Nc1cccc(Cl)c1	5.61% (inactive)	
O=C1Nc2c(Br)cc(Br)cc2C1(O)N1CCOCC1 (stereo not given)	0.821% (inactive)	
O=C1CC(c2cccc(Br)c2)C2=C(CCCC2=O)N1 (stereo not given)	11.3% (inactive)	
CCN(Cc1cc2cc(C)ccc2[nH]c1=O)S(=O)(=O)c1ccccc1	-5.26% (inactive)	
COc1cc(C2C(C(=O)Nc3ccc(F)cc3)=C(C)Nc3nc(CCCO)nn32)cc(OC)c1OC (stereo not given)	4.48% (inactive)	
COc1ccc2c(c1OC)C(=O)N(c1ncn[nH]1)C2		31.6 µM (active)
Clc1ccc(CSc2nnc([C@@H]3CCCN3)o2)cc1	0.227% (inactive)	
C=C(C)Cn1c(SCC(=O)NCc2ccco2)nc2sc3c(c2c1=O)CCC3	4.01% (inactive)	
O=C(Nc1cccc(OCC(=O)N2CCOCC2)c1)C1CCCCC1	10.2% (inactive)	
Cn1cccc1Cc1nnc(SCC(=O)NCCc2ccccc2)n1-c1ccc(F)cc1	3.88% (inactive)	
Cc1cc(NCc2ccco2)n2c(nc3ccccc32)c1C#N		3.16 µM (active)
c1nnc2c3c4c(sc3ncn12)CCC4	4% (inactive)	
COc1ccc(C2C(C(=O)Nc3ccccc3OC)=C(C)Nc3nnnn32)c(OC)c1 (stereo not given)	3.75% (inactive)	
CCc1nc2oc3ccccc3c(=O)c2c(=O)n1Cc1ccc(OC)cc1	-5.68% (inactive)	
COC(=O)C1(C)C=CC2(CCCCC2)N1C(C)=O (stereo not given)	25.3% (inactive)	
COc1cccc(Nc2nnc(SCC(=O)N3CC(C)OC(C)C3)s2)c1 (stereo not given)	-1.19% (inactive)	
COc1ccc(C(=O)n2nc(-c3ccc(Cl)cc3)nc2N)cc1OC	-5.6% (inactive)	
C/C(CCN1CCCCc2nc(C)c(C)cc21)=N\O[C@@H](C)c1cn([C@@H]2COC[C@@H]2O)nn1	0.914% [at 11.4 µM] (inactive)	
CC(C)(C)NC(=O)NC(=O)COC(=O)Cn1c(C(F)(F)F)nc2ccccc21	6.12% (inactive)	
COc1cccc(-n2c(Cc3cc(=O)[nH]c(=O)[nH]3)nnc2SCC(=O)Nc2ccccc2)c1	13.3% (inactive)	
Cn1c(CCN2CCCCCC2)nc2cc(NC(=O)Nc3ccccc3)ccc21		25.1 µM (active)
O=C(C1CCN(CC2CCCCC2)CC1)N1CCCC1	3.46% (inactive)	

SMILES	activity change, negative = inhibition	Potency
CC(C)(C)n1nnnc1C(c1cccs1)N(Cc1cccnc1)CC1CCCO1 (stereo not given)	7.97% (inactive)	
COc1cc2[nH]c(=O)n(CCC(=O)NC3CCN(Cc4ccccc4)CC3)c(=O)c2cc1OC	-23.8% (inactive)	
O=C(O)CCC(=O)N(Cc1ccco1)c1nc(-c2ccccc2)cs1	1.5% (inactive)	
COc1ccccc1OCCOc1ccc(/C=N/n2cnnc2)cc1	1.4% (inactive)	
Cn1cc(-c2nc3cncnc3n(-c3ccccc3)c2=O)c2ccccc21	6.28% (inactive)	
O=S(=O)(O)c1nc2ccccc2n1Cc1ccc(Cl)cc1	-1.86% (inactive)	
O=C(OCc1nnc(-c2ccccc2)o1)c1ccc2c(c1)C(=O)N(CCc1ccccc1)C2=O	9.34% (inactive)	
Cc1sc2c(c1C)c(=O)n(-c1ccccc1)c1nncn21	5.02% (inactive)	
COc1ccc(OCC(=O)N2CCOCC2)cc1	8.6% (inactive)	
Cc1ccnc(SCCn2c(N(C)Cc3ccccc3)nc3c2c(=O)n(C)c(=O)n3C)n1		31.6 µM (active)
Cc1ccc(NC(=O)c2cccc(N(C)C)c2)cc1NC(=O)c1ccc(O)cc1		31.6 µM (active)
CC1O[C@@H](Oc2c(-c3ccc(O)c(O)c3)oc3cc(O)cc(O)c3c2=O)C(O)C(O)C1O (stereo not given in full)	-7.59% (inactive)	
COc1ccc(C2C3=C(CC(C)(C)CC3=O)Oc3ncn4nc(-c5cccnc5)nc4c32)cc1OC (stereo not given)	6.85% (inactive)	
COc1ccccc1N1CCN(C(=O)c2cc3c(-c4ccc(Cl)cc4)nn(C)c3s2)CC1	-6.74% (inactive)	
O=C1c2ccccc2-c2ncnc3c(N4CCOCC4)cc(N4CCOCC4)c1c23	0.627% (inactive)	
COc1ccc(C(=O)N(Cc2ccc(N(C)C)cc2)C2CCS(=O)(=O)C2)cc1 (stereo not given)	-23.7% (inactive)	
COc1ccc(C(=O)CSc2nnc(COc3ccccc3)n2Cc2ccco2)cc1	-21.4% (inactive)	
O=C(O)CN(Cc1ccco1)S(=O)(=O)c1ccc(F)cc1	3.03% (inactive)	
O=C(Cn1nnc(-c2ccc(CN3CCOCC3)cc2)n1)NC1CCCCC1	-1.05% (inactive)	
O=C(NCCc1ccc(Cl)cc1)C1CC(=O)N(C2CCCCC2)C1 (stereo not given)	4.48% (inactive)	
COc1ccccc1N1CCN(CCN2C(=O)c3ccccc3C(C)(C)C2=O)CC1	-13.9% (inactive)	
COc1ccc(Cn2cccc(NC(=O)Nc3ccc(C#N)cc3)c2=O)cc1		15.8 µM (active)

SMILES	activity change, negative = inhibition	Potency
N[C@@H](C(=O)O)c1ccc(P(=O)(O)O)cc1	-11.4% (inactive)	
Fc1ccc(-c2nnc(CSc3nnc(-c4ccc5c(c4)OCO5)o3)o2)cc1	0.775% (inactive)	
C[N+](C)(CCCCCC[N+](C)(C)CCCN1C(=O)c2cccc3cccc(c23)C1=O)CCCN1C(=O)c2cccc3cccc(c23)C1=O		25.1 µM (active)
COc1ccc(-c2oc3cc(OC)ccc3c2C(=O)c2ccc(C#N)cc2)cc1	-2.67% (inactive)	
Cn1c(=O)c(-c2ccccc2)nc2cnc(N3CCNCC3)nc21		25.1 µM (active)
CCN(CC)C(=O)c1sc(NC(=O)c2ccco2)c(C#N)c1C	-17.2% (inactive)	
O=C(c1cccc(C(=O)N2CCc3ccccc32)n1)N1CCc2ccccc21	0.85% (inactive)	
O=C(CSc1nnc(-c2cccs2)n1-c1ccccc1)NCc1ccco1	7.1% (inactive)	
COc1ccc2c(CC(=O)Nc3nnc(C4CC4)s3)coc2c1		25.1 µM (active)
Cc1ccc(NC(=O)CCNS(=O)(=O)c2ccc3c(c2)oc(=O)n3C)cc1C	6.7% (inactive)	
COCCn1c(=O)c(-c2cc(F)cc(F)c2)nc2cnc(N3CCNCC3)nc21		25.1 µM (active)
COc1ccc(C)cc1-n1nnnc1SCC(=O)c1cc(C)n(Cc2ccco2)c1C	-5.37% (inactive)	
COC(=O)[C@@H]1C[C@@]2(O)[C@H](O)[C@H](O)[C@H](O)C[C@H]2N1CC1CCCCC1	6% (inactive)	
O=C(O)C1CCN(S(=O)(=O)N2CCOCC2)CC1	12.1% (inactive)	
COc1cccc2sc(Nc3nc(C)c(C(C)=O)s3)nc12	-6.55% (inactive)	
COc1cccc(Cn2c(=O)c(CCc3ccccc3)nc3cnc(N(C)C)nc32)c1		25.1 µM (active)
Cc1ccc(S(=O)(=O)NCC(=O)N(CC(=O)NC2CCCCC2)Cc2ccco2)cc1	2.39% (inactive)	
O=C1c2cccnc2C(=O)N1Cc1cccs1	5.59% (inactive)	
COc1ncc2nc(-c3ccc(Cl)cc3)c(=O)n(-c3ccccc3)c2n1		25.1 µM (active)
O=C(c1csnn1)N1CCC[C@@]2(CCN(Cc3nccs3)C2)C1	7.36% (inactive)	
COc1ccc(-c2nc(SCC(=O)N3CCOCC3)n[nH]2)cc1	7.74% (inactive)	
O=c1cc(Cn2nnc(-c3ccc(Cl)cc3)n2)nc2sccn12	-10.6% (inactive)	

SMILES	activity change, negative = inhibition	Potency
CCOC(=O)N1CCC(NC(=O)c2cnn3ccccc23)CC1		31.6 µM (active)
CN(C)CCCn1c(N)c(C#N)c2nc(C#N)c(C#N)nc21		25.1 µM (active)
Cc1cc(Nc2ccc(Br)cc2F)n2ncnc2n1	3.99% (inactive)	
CC(=O)Oc1ccccc1C(=O)Nc1ncc([N+](=O)[O-])s1	-2.68% (inactive)	
O=C(OCC(=O)c1cccs1)C1=COCCO1	8.65% (inactive)	
c1ccc(-c2cn3cccnc3n2)cc1		25.1 µM (active)
CCOC(=O)c1ccc(N2C(=O)CC(Sc3nc(O)c(CC)c(=O)[nH]3)C2=O)cc1 (stereo not given)	-10.9% (inactive)	
CN(C)CCCn1c2ccccc2c2cnccc21	7.17% [at 11.4 µM] (inactive)	
COc1ccc(N2C(=O)C3CCCN3C2c2cc(OC)c(OC)cc2OC)cc1 (stereo not given)	3.49% (inactive)	
CCC1(C)CC(=O)NC1=O (stereo not given)	-1.08% (inactive)	
O=c1oc2cc(O)ccc2cc1-c1ccc(F)cc1	-22.5% (inactive)	
CCOc1ccc(CNC(=O)C2CCC(=O)N2C2CCCC2)cc1OC (stereo not given)		inactive
CCOC(=O)CNC(=O)CSc1nnc(-c2cccc(OC)c2)n1CC	-1.53% (inactive)	
Cc1ccnc(NC(=O)c2ccc(NC(=O)c3ccco3)cc2)c1	-8.38% (inactive)	
COc1ccc(-c2ccnc(SCC(=O)N3CCOCC3)n2)cc1		25.1 µM (active)
COc1ccc(C(=O)OCC(=O)c2ccc(C)c(S(=O)(=O)N3CCOCC3)c2)cc1OC	55.3% (inactive)	
CCOC(=O)N1CCN(C(=O)c2cc3c(ccc4ccccc43)oc2=O)CC1		31.6 µM (active)
COc1ccccc1Nc1ncc(C(C)=O)c(C)n1	-1.3% (inactive)	
CCOC(=O)CN(C(=O)CN1CCOCC1)c1ccc(Br)cc1	3.7% (inactive)	
Cc1c(C)c2c(c(C)c1O)CC[C@@](C)(CN1CCN(c3cc(N4CCCC4)nc(N4CCCC4)n3)CC1)O2	-14.3% (inactive)	
C=CCN1C(=O)C(O)(CC(=O)c2ccc(Cl)cc2)c2ccccc21 (stereo not given)	-9.85% (inactive)	
CN(C(=O)COc1nnc(-c2cccs2)c(-c2cccs2)n1)c1ccccc1	-8.5% (inactive)	

SMILES	activity change, negative = inhibition	Potency
COC(=O)c1cn(CC(=O)NCc2cccs2)c2ccccc12	-2.79% (inactive)	
O=C1CN(C(=O)COC(=O)C2CC(=O)N(Cc3ccco3)C2)c2ccccc2N1 (stereo not given)	-2.17% (inactive)	
Cc1nc2ccccc2c2oc(C(=O)NCCCN3CCC(C)CC3)cc12	-22.8% (inactive)	
CC(C)[C@@H](OCc1ccccc1)[C@H](C)/C=N\OC[C@@H](C)[C@H](OCc1ccccc1)C(C)C	2.53% [at 11.4 µM] (inactive)	
CCCn1c(SCC(=O)c2ccc3c(c2)OCCO3)nnc1C(C)C	-6.57% (inactive)	
CCCCOCCCNC(=O)c1ccccc1OCC	1.37% (inactive)	
O=C(Cc1ccccc1)n1nc(-c2ccccc2)nc1NCc1ccco1	107% (inactive)	
CCCCNc1nc(C)nc2c1nc(-c1ccccc1)n2CCCCN(CC)CC		25.1 µM (active)
O=C(c1cc(-c2cccc(O)c2)on1)N1CCc2ccccc2C1	-24.6% (inactive)	
COc1cccc(OCCOc2cccc(/C=N/n3cnnc3)c2)c1	-0.34% (inactive)	
O=C(c1ccccc1-c1ccccc1)N1CCOCC1	8.37% (inactive)	
CC(=O)Oc1c2c(c3c(c1CC=C(C)C)O[C@@]14C(=CC5CC1C(C)(C)OC4(C/C=C(\C)C(=O)O)C5=O)C3=O)OC(C)(CCC=C(C)C)C=C2 (stereo not given in full)		20 µM (active)
Cc1ccc2c(NC(=O)C3CC3)cccc2n1	5.59% (inactive)	
Cc1cccc(NC(=O)CSC(N)=O)c1C		31.6 µM (active)
CCOC(=O)c1sc(=S)n2c1[nH]c(=O)c1ccc(C(=O)OC)cc12		20 µM (active)
CC(=O)OCC(COC(C)=O)OC(C)=O	3.21% (inactive)	
c1ccc2cc(OCCN3CCCC3)ccc2c1	1.12% (inactive)	
Cc1cccc(NC(=O)c2ccc3ccccc3n2)n1	-20.5% (inactive)	
CCOc1ccc2nc(NCCNS(=O)(=O)c3ccccc3)c(C#N)cc2c1		25.1 µM (active)
CC(C)OC(=O)C(C#N)c1nc2ccccc2nc1N1CCN(Cc2ccccc2)CC1 (stereo not given)	-5.29% (inactive)	
CCn1c(COc2ccccc2)nnc1SCC(=O)Nc1ccc2c(c1)OCCO2	6.16% (inactive)	
COCCNc1ncnc2ccc(-c3cccnc3)cc12		31.6 µM (active)
